# From PubChem BioAssay (EPA / NIEHS)
# The source made the active and inactive calls. How the source made its calls: active means hit-call score of the fitted dose curve at least 0.9, where 1 is the maximum; inactive means score below 0.9.
# Experiments:
# [1] = target: Transcription factor E2F1 (Homo sapiens) (UniProt Q01094); experiment: ATG_E2F_CIS: Attagene CIS-FACTORIAL HepG2 Assay for human E2F Transcription Factor 1 (AID 2282935); details: HepG2 Attagene cis-reporter, E2F reporter RNA transcripts; actives raise or lower the signal
# Chain of Transcription factor E2F1 (Homo sapiens) (Q01094 whole entry, looked up): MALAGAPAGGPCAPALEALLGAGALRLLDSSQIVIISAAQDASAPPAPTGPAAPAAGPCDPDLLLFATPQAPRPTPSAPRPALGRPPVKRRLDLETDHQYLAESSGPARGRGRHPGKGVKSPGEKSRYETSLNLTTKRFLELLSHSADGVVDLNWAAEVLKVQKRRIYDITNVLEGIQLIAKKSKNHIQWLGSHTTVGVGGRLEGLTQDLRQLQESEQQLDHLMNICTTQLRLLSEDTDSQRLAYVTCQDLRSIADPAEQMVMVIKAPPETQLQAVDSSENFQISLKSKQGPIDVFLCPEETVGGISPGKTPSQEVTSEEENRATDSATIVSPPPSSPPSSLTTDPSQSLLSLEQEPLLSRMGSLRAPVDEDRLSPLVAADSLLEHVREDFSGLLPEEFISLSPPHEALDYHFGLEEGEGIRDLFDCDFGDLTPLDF
# Method in brief: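 Gain or loss of reporter transcript, fitted against DMSO, reflects E2F1-driven transcription. Transiently transfected HepG2 dosed 24 h before RNA isolation. Quantified by fluorescent RT-PCR products separated by capillary electrophoresis.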
# [2] = ATG_E_Box_CIS: Attagene CIS-FACTORIAL HepG2 Assay for human Enhancer Box (E-box) (AID 2282936); details: HepG2 E-box cis-reporter transcription, actives raise or lower the signal
# Method in brief: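 E-box-driven reporter transcripts measured in transiently transfected HepG2 after 24 h exposure: RNA reverse-transcribed, PCR-amplified, fluorescently labelled, digested and resolved by capillary electrophoresis. Gain or loss relative to DMSO.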
# [3] = ATG_M_61_CIS: Attagene CIS-FACTORIAL HepG2 Assay for M61 Transcription Factor (Internal Marker) (AID 2282937); details: HepG2 Attagene CIS-FACTORIAL M61 internal marker reporter; actives raise or lower the signal
# Method in brief: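 Background-control endpoint: HepG2 cells with cis-regulated reporter constructs, 24 h exposure, reporter mRNA detected via fluorescent primer extension and capillary electrophoresis; values from bidirectional fitting with DMSO baseline.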
# [4] = ATG_EGR_CIS: Attagene CIS-FACTORIAL HepG2 Assay for human Early Growth Response 1 (EGR1) (AID 2282938); details: HepG2 Attagene CIS-FACTORIAL EGR reporter mRNA; actives raise or lower the signal
# Method in brief: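 Endpoint derived by bidirectional fitting versus DMSO vehicle. Method: cis-promoter reporter units transfected into HepG2, 24 h dosing, RNA isolation, RT-PCR with 6-FAM primer extension and HpaI digestion, then capillary electrophoresis fluorescence detection.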
# [5] = ATG_M_19_CIS: Attagene CIS-FACTORIAL HepG2 Assay for M19 Transcription Factor (Internal Marker) (AID 2282939); details: HepG2 Attagene CIS-FACTORIAL M19 internal marker reporter; actives raise or lower the signal
# Method in brief: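 Signals come from fluorescence of labelled reporter-specific PCR fragments resolved by capillary electrophoresis, following 24 h treatment of HepG2 cells transfected with cis-promoter reporter units; activity was fitted in both directions relative to DMSO.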
# [6] = ATG_ERE_CIS: Attagene CIS-FACTORIAL HepG2 Assay for Estrogen Response Element (ERE) (AID 2282940); details: HepG2 ERE cis-reporter, Attagene RNA transcript; actives raise or lower the signal
# Method in brief: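 Fluorescence of capillary-separated, FAM-labelled reporter cDNA fragments indicates reporter mRNA levels in HepG2 cells exposed to chemicals for 24 h. Transient transfection with cis-regulated units; data fitted in both directions against DMSO.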
# [7] = ATG_Ets_CIS: Attagene CIS-FACTORIAL HepG2 Assay for human Erythroblast Transformation Specific (ETS) (AID 2282941); details: HepG2 ETS cis-reporter transcription, actives raise or lower the signal
# Method in brief: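 RT-PCR/capillary electrophoresis fluorescence read-out of reporter mRNA; HepG2 transient multi-reporter transfection; 24 h compound exposure; gain or loss of signal fitted bidirectionally relative to DMSO.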
# [8] = target: Hepatocyte nuclear factor 3-beta (Homo sapiens) (UniProt Q9Y261); experiment: ATG_FoxA2_CIS: Attagene CIS-FACTORIAL HepG2 Assay for human Forkhead box A2 (FOXA2) (AID 2282942); details: HepG2 cis-reporter transcription factor activity, 24 h; actives raise or lower the signal
# Chain of Hepatocyte nuclear factor 3-beta (Homo sapiens) (Q9Y261 whole entry, looked up): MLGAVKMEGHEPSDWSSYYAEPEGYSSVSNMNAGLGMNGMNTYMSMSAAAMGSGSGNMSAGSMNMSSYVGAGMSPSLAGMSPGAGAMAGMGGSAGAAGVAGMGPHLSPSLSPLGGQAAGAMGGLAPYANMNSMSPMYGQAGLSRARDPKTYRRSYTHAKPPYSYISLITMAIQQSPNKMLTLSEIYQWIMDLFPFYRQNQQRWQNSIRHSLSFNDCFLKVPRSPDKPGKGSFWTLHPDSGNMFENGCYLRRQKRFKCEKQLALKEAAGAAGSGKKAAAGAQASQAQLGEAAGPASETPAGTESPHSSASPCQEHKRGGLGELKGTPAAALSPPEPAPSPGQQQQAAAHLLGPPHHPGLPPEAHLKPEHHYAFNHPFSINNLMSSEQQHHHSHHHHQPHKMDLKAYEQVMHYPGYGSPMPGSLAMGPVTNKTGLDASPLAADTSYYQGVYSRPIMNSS
# Method in brief: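 Measured: reporter mRNA induction or loss in HepG2 transiently carrying multiple cis-regulated reporter units, 24 h after dosing. Quantified by RT-PCR plus capillary electrophoresis, normalised to DMSO.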
# [9] = ATG_FoxO_CIS: Attagene CIS-FACTORIAL HepG2 Assay for human Forkhead box O (FoxO) (AID 2282943); details: HepG2 Attagene cis-reporter, FoxO element, mRNA; actives raise or lower the signal
# Method in brief: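 HepG2, transient MRTU transfection (cis element, endogenous TFs). Dose 24 h. TriZol RNA → oligo(dT) RT → PCR → 6-FAM primer extension → HpaI cut → CE. Gain/loss vs DMSO.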
# [10] = ATG_GATA_CIS: Attagene CIS-FACTORIAL HepG2 Assay for human GATA Binding Protein (AID 2282944); details: HepG2 GATA cis-element reporter, Attagene multiplex mRNA; actives raise or lower the signal
# Method in brief: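 After transfecting HepG2 cells with multiple cis-regulated reporter units, chemicals are dosed for 24 h; isolated RNA undergoes RT-PCR and fluorescent labeling before capillary electrophoresis, with activity expressed against DMSO.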
# [11] = ATG_GLI_CIS: Attagene CIS-FACTORIAL HepG2 Assay for human Zinc Finger Protein GLI1 (AID 2282945); details: HepG2, Attagene cis-factorial reporter mRNA, GLI element; actives raise or lower the signal
# Method in brief: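 Bidirectional curve fits relative to DMSO, using reporter mRNA levels from RT-PCR plus capillary electrophoresis. Cells were HepG2 transiently carrying cis-regulated reporter constructs, harvested 24 h after dosing.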
# [12] = target: Bile acid receptor (Homo sapiens) (UniProt Q96RI1); experiment: ATG_IR1_CIS: Attagene CIS-FACTORIAL HepG2 Assay for human Nuclear Receptor Subfamily 1 Group H Member 4 (NR1H4), IR1 submotif (AID 2282946); details: IR1 reporter transcription, actives raise or lower the signal
# Chain of Bile acid receptor (Homo sapiens) (Q96RI1 whole entry, looked up): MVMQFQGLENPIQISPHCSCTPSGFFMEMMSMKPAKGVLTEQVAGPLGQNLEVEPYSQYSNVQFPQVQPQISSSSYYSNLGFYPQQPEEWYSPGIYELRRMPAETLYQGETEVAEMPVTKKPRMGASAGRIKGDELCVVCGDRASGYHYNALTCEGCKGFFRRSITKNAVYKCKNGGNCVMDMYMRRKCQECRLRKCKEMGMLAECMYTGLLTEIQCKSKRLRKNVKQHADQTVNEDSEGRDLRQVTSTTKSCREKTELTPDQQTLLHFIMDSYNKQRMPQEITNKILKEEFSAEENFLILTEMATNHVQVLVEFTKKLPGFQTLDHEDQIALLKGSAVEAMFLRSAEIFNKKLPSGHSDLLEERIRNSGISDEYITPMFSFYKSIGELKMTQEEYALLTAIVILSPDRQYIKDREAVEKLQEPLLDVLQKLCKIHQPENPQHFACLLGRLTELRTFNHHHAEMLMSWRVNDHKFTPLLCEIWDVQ
# Method in brief: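 HepG2 cells transiently transfected with multiplexed cis-element reporter units read endogenous transcription factor activity. After 24 h compound exposure, reporter mRNA was quantified by RT-PCR, fluorescent labelling, HpaI digestion and capillary electrophoresis; bidirectional fitting versus DMSO baseline.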
# [13] = ATG_GRE_CIS: Attagene CIS-FACTORIAL HepG2 Assay for human Glucocorticoid Response Elements (GRE) (AID 2282947); details: HepG2 GRE cis-reporter, Attagene multiplex mRNA; actives raise or lower the signal
# Method in brief: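 Reporter transcripts read by RT-PCR with capillary electrophoresis fluorescence after a 24 h chemical exposure of HepG2 cells transiently transfected with multiple cis-element reporter units. Gain or loss fitted against DMSO.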
# [14] = ATG_ISRE_CIS: Attagene CIS-FACTORIAL HepG2 Assay for human Interferon Regulatory Factor 1 (IRF1) binding to an Interferon-Stimulated Response Element (ISRE) (AID 2282948); details: HepG2 ISRE cis-reporter (Attagene), mRNA transcription readout; actives raise or lower the signal
# Method in brief: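 Read-out: fluorescent RT-PCR products resolved by capillary electrophoresis, reporting endogenous transcription factor activity via ISRE-driven reporter mRNA in transfected HepG2 cells dosed for 24 h; gain or loss fitted relative to DMSO.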
# [15] = ATG_M_32_CIS: Attagene CIS-FACTORIAL HepG2 Assay for M32 Transcription Factor (Internal Marker) (AID 2282949); details: HepG2 Attagene cis-factorial M32 reporter, mRNA; actives raise or lower the signal;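 further: background control marker of the multiplexed CIS panel rather than a real target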
# Method in brief: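 HepG2 transfectants (cis-regulated reporter transcription units) dosed 24 h. Reporter mRNA by RT-PCR plus CE, analysed as gain or loss relative to DMSO.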
# [16] = ATG_M_06_CIS: Attagene CIS-FACTORIAL HepG2 Assay for M06 Transcription Factor (Internal Marker) (AID 2282950); details: HepG2 Attagene CIS-FACTORIAL M06 internal marker reporter; actives raise or lower the signal
# Method in brief: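 HepG2 liver cells, 24 h exposure. Reporter transcripts from transfected cis-element constructs quantified by RT-PCR/capillary electrophoresis fluorescence. Bidirectional curve fit against DMSO.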
# [17] = target: Hypoxia-inducible factor 1-alpha (Homo sapiens) (UniProt Q16665); experiment: ATG_HIF1a_CIS: Attagene CIS-FACTORIAL HepG2 Assay for human Hypoxia Inducible Factor 1 (HIF1A) (AID 2282951); details: HepG2 Attagene cis-factorial HIF1a reporter transcription; actives raise or lower the signal
# Chain of Hypoxia-inducible factor 1-alpha (Homo sapiens) (Q16665 whole entry, looked up): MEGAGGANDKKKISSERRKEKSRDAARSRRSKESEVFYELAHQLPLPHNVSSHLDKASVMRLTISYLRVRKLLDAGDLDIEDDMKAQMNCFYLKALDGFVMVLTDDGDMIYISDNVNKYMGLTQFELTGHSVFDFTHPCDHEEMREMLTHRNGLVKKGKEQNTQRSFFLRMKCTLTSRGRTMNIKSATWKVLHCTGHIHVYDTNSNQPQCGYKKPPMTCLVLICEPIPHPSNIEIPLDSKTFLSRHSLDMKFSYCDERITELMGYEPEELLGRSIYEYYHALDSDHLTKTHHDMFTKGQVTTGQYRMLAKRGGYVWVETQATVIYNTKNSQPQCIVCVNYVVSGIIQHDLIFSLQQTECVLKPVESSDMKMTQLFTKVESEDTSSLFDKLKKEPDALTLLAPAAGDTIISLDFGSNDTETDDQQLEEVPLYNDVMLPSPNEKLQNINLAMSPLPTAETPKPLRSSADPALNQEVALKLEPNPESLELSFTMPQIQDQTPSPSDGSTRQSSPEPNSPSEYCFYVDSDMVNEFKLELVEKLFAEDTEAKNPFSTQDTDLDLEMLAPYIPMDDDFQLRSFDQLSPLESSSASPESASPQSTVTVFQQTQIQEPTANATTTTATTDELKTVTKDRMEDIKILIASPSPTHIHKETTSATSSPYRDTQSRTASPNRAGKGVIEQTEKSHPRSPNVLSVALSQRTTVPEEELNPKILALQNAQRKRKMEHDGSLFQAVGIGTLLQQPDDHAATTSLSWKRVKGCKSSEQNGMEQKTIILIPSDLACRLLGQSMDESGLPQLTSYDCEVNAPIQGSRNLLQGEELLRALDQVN
# Method in brief: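 Dosed 24 h, transfected HepG2 cells yielded total RNA whose reporter transcripts were RT-PCR-amplified and sized by capillary electrophoresis using fluorescent labelling; DMSO defined baseline, with gain and loss of signal both fitted.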
# [18] = target: Hepatocyte nuclear factor 6 (Homo sapiens) (UniProt Q9UBC0); experiment: ATG_HNF6_CIS: Attagene CIS-FACTORIAL HepG2 Assay for human Hepatocyte Nuclear Factor 6 (HNF6) (AID 2282952); details: HepG2 Attagene cis-factorial HNF6 reporter transcription; actives raise or lower the signal
# Chain of Hepatocyte nuclear factor 6 (Homo sapiens) (Q9UBC0 whole entry, looked up, the tested form may be a part): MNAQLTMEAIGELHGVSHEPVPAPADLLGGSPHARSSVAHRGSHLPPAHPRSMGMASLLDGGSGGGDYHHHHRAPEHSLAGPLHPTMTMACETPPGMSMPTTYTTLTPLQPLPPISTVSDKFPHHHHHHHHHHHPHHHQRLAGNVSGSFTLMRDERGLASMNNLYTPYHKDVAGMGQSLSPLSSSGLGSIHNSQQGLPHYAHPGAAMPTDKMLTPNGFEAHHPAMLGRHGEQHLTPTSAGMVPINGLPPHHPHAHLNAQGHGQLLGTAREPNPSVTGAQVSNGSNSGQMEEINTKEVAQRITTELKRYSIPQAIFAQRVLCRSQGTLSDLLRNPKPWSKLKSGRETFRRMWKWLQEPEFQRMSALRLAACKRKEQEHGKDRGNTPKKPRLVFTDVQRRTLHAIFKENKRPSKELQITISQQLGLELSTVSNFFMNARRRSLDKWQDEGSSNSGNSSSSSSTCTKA
# Method in brief: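 Readout: fluorescent reporter-transcript fragments resolved by capillary electrophoresis after RT-PCR, reflecting endogenous factor activity in transfected HepG2. Exposure 24 h. Gain or loss of signal fitted bidirectionally against DMSO.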
# [19] = target: Heat shock factor protein 1 (Homo sapiens) (UniProt Q00613); experiment: ATG_HSE_CIS: Attagene CIS-FACTORIAL HepG2 Assay for human Heat Shock Transcription Factor 1 (HSE) (AID 2282953); details: HepG2 HSE cis-reporter, Attagene RNA transcription; actives raise or lower the signal
# Chain of Heat shock factor protein 1 (Homo sapiens) (Q00613 whole entry, looked up, the tested form may be a part): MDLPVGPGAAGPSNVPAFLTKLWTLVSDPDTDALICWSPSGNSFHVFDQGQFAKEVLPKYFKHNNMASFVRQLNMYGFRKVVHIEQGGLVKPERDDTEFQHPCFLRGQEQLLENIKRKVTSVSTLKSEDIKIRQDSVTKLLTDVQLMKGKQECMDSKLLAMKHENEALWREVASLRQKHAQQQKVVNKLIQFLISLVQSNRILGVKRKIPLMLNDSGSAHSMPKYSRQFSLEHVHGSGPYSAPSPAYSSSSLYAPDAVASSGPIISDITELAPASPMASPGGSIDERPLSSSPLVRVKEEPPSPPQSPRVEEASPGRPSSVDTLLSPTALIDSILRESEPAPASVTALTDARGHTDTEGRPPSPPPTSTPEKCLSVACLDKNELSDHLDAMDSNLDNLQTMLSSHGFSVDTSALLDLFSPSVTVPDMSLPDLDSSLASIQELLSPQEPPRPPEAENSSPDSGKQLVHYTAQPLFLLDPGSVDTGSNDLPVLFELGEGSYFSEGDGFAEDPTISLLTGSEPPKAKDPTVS
# Method in brief: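 Endogenous transcription factor activity captured via cis-promoter reporter units transfected into HepG2; treatment lasted 24 h. Fluorescence intensity of reporter fragments analysed with bidirectional curve fitting, DMSO baseline.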
# [20] = ATG_MRE_CIS: Attagene CIS-FACTORIAL HepG2 Assay for human Metal Responsive Element (MRE) (AID 2282954); details: HepG2 MRE cis-reporter transcription, Attagene multiplex; actives raise or lower the signal
# Method in brief: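 Endogenous MRE-dependent transcription read as reporter mRNA in transiently transfected human HepG2 cells at 24 h. RNA reverse-transcribed, PCR-amplified, labelled and resolved by capillary electrophoresis; gain or loss relative to DMSO.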
smiles,measurement,setting,value
COc1cc(OC)nc(NC(=O)NS(=O)(=O)c2ncccc2OCC(F)(F)F)n1,outcome,[1],inactive
same,outcome,[2],inactive
same,outcome,[3],inactive
same,outcome,[4],inactive
same,outcome,[5],inactive
same,outcome,[6],inactive
same,outcome,[7],inactive
same,outcome,[8],inactive
same,outcome,[9],inactive
same,outcome,[10],inactive
same,outcome,[11],inactive
same,outcome,[12],inactive
same,outcome,[13],inactive
same,outcome,[14],inactive
same,outcome,[15],inactive
same,outcome,[16],inactive
same,outcome,[17],inactive
same,outcome,[18],inactive
same,outcome,[19],inactive
same,outcome,[20],inactive
CCN(CC)C(=O)C(C)Oc1cccc2ccccc12 (centres undefined),outcome,[1],inactive
same,outcome,[2],inactive
same,outcome,[3],inactive
same,outcome,[4],inactive
same,outcome,[5],inactive
same,AC50,[6],25.2 µM (active)
same,outcome,[7],inactive
same,outcome,[8],inactive
same,outcome,[9],inactive
same,outcome,[10],inactive
same,outcome,[11],inactive
same,outcome,[12],inactive
same,outcome,[14],inactive
same,outcome,[15],inactive
same,outcome,[16],inactive
same,AC50,[17],23.6 µM (active)
same,outcome,[18],inactive
same,outcome,[19],inactive
same,AC50,[20],7.47 µM (active)
Cc1nc(N(C)C)nc(OC(=O)N(C)C)c1C,outcome,[1],inactive
same,outcome,[2],inactive
same,outcome,[3],inactive
same,outcome,[4],inactive
same,outcome,[5],inactive
same,outcome,[6],inactive
same,outcome,[7],inactive
same,outcome,[8],inactive
same,outcome,[9],inactive
same,outcome,[10],inactive
same,outcome,[11],inactive
same,outcome,[12],inactive
same,outcome,[13],inactive
same,outcome,[14],inactive
same,outcome,[15],inactive
same,outcome,[16],inactive
same,outcome,[17],inactive
same,outcome,[18],inactive
same,outcome,[19],inactive
same,outcome,[20],inactive
